Bioassay records (PubChem)
Most compounds without a hit are left out; they make up all but 0.86% or so of the library.
GLS inh: inhibitors of human glutaminase (GLS); hit rate 0.21% among 410,000; Potency, µM (highest dose often 45.5 µM), for inactives: top-dose activity change, negative = inhibition, usual class: inhibitors; AID 624170; O94925; GLS enzymatic activity, qHTS titration
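Two-point fluorescence kinetic (t0, 30 min RT) for hKGA; glutamate detected via glutamate oxidase–HRP–Amplex Red. Substrate: 1 mM L-glutamine solution; buffer 45 mM KH2PO4, pH 8.2.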
FEN1 inhibitor: blocks human flap endonuclease 1; Potency, µM (series often up to 114 µM), for inactives: top-dose activity change, negative = inhibition, usual class: inhibitors; AID 588795; Recombinant FEN1 flap cleavage, fluorescence, 15 min; hit rate 0.35% among 390,000; P39748; note: nearly all actives have a fitted effect of over 65% in size
Target sequence (P39748 whole entry, looked up): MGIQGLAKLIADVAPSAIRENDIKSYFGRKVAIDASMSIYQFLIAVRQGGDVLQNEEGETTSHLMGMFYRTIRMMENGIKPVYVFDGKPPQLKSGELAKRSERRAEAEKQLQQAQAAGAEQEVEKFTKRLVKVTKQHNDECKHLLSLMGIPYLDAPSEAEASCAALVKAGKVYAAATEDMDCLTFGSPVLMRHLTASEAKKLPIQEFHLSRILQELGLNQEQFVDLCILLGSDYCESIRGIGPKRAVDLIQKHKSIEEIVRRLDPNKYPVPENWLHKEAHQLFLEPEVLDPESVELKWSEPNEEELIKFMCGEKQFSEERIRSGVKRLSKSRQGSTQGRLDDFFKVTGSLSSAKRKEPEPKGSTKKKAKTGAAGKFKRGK
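In this screen, 50 nM flap DNA substrate was added to 10 nM FEN1 pretreated with compound for 15 min at room temperature; cleavage was followed with reads at 0 and 15 min, and Hill fitting gave concentration–response parameters.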
PGK inhibitor: blocks T. brucei phosphoglycerate kinase; PGK/GAPDH coupled, Kinase-Glo luminescence, 60 min; Potency, µM (series often up to 57.5 µM), inactives show at the highest dose activity change, negative = inhibition, most hits filed as inhibitors; hit rate 0.043% among 380,000; AID 602233; note: nearly all actives have a fitted effect of over 60% in size
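Luminescent ATP detection (Kinase-Glo Plus) follows a 60-minute room-temperature incubation, with wells lacking PGK as controls. Buffer: 100 mM TEA (pH 7.6), 5 mM MgCl2, 0.01% Tween-20. Coupling enzyme GAPDH (100 nM final) supplies unstable 1,3-BPG in-well.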
BLM inh-1: Bloom syndrome helicase (human) inhibition; hit rate 0.2% among 350,000; AID 2528; Potency, µM (series often up to 56.1 µM), inactives show at the highest dose activity change, negative = inhibition, actives largely listed as inhibitors; recombinant BLM DNA unwinding, fluorescence dequenching;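 note: plate controls were vehicle for no effect and no enzyme for full effect; nearly all actives have a fitted effect of over 35% in size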
APE1 inh: blocks human APE1 abasic DNA cleavage. Potency, µM (top dose mostly 65.8 µM), for inactives: top-dose activity change, negative = inhibition, actives largely listed as inhibitors. hit rate 0.35% among 350,000. P27695. recombinant APE1, TAMRA/BHQ-2 abasic DNA cleavage fluorescence;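 note: plate controls were vehicle for no effect and reference inhibitor for full effect; nearly all actives have a fitted effect of over 55% in size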
Target sequence (P27695 whole entry, looked up): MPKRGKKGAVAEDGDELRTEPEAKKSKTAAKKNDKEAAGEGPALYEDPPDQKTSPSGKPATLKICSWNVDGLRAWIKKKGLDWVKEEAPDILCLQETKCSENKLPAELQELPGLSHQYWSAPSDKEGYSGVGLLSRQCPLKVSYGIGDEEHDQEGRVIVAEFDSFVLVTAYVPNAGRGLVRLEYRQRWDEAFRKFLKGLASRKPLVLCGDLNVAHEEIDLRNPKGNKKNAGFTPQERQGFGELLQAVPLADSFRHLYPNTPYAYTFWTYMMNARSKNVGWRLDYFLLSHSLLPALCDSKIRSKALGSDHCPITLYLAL
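APE1 at 0.75 nM preincubated 15 min at room temperature with compound. Reaction then started with 50 nM double-stranded THF-abasic substrate labelled with TAMRA/BHQ-2, and 525/598 nm fluorescence read kinetically. Activity taken as third-minus-first read difference, normalized to DMSO and NSC13755 controls.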
RECQ1 helicase: blocks DNA unwinding by human RECQ1; P46063; RECQ1 DNA unwinding, red fluorescence kinetic read; Potency, µM (top dose mostly 57.3 µM), for the others: top-dose activity, negative = inhibition, usual class: inhibitors; hit rate 0.54% among 240,000;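 note: plate controls were vehicle for no effect and no enzyme for full effect; nearly all actives have a fitted effect of over 30% in size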
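RECQ1T1 50 nM; forked duplex (20 bp + 30-nt ss tails) 200 nM, ATP 2 mM final; pH 8.0, 2 mM MgCl2, 2.5 ug/ml poly(dI-dC); 15 min compound preincubation; discontinuous kinetic read over 2 h at RT.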
BLM inh-2: confirmation of inhibitors of human Bloom syndrome helicase BLM; Potency, µM, inactives show max response, negative = inhibition, actives largely listed as inhibitors; shares compounds with BLM inh-1; BLM DNA unwinding, fluorescence quenching, biochemical; hit rate 40% among 220; AID 2585;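 note: strand separation dequenches TAMRA so unwinding raises red fluorescence; series mostly up to about 69 µM; nearly all actives have a fitted effect of over 45% in size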
Numbers without * were called inactive; i = inactive; ? = inconclusive; . = no result shown; ! = a repeat was not active. Calls come from the whole dose curve; as a rule, active = well fitted curve in the direction sought with a large enough effect; inconclusive = small, poorly fitted or top-dose-only effect, or another doubt; inactive = no such curve, though single readings can be large; an effect the other way counts as inactive or inconclusive. Unless noted, % is set by controls: 0 for no effect and ±100 for the full control effect; potency is the fitted concentration of half-maximal effect.

SMILES	GLS inh	FEN1 inhibitor	PGK inhibitor	BLM inh-1	APE1 inh	RECQ1 helicase	BLM inh-2
NC(=O)c1ccc(N2CCCCCC2)c([N+](=O)[O-])c1	3.0%	-14.6%	-0.7%	-0.7%	-5.4%	-1.7%	.
S=C(Nc1cccc(Cl)c1)Nc1cccc2cnccc12	5.6%	?	-7.2%	3.98µM*	-0.3%	-0.1%	?
CN(C)c1cc(Cl)c2nonc2c1N	0.0%	?	-4.9%	35.5µM*	?	28.2µM*	?
Cc1cc(OCC(=O)Nc2cc(-c3nc4ncccc4o3)ccc2C)ccc1Cl	-7.9%	-7.9%	2.3%	28.2µM*	.	.	?
O=C(O)CSc1cc(C(=O)c2cc(F)ccc2O)cn2c(=O)c3c(-c4ccccc4)csc3nc12	8.6%	?	?	25.1µM*	-6.0%	-26.4%	?
Cc1cccc(CNc2ncnc3ccc(-c4ccc5c(c4)OCO5)cc23)c1	1.6%	?	-9.3%	-13.7%	-0.9%	-15.4%	.
COC(=O)[C@H]1CC2(CC=C(C)C)C(=O)[C@@](CC=C(C)C)(C(=O)C(C(=O)c3ccccc3)=C2OC)C1(C)C (tested in a mixture with another compound)	.	.	.	4.8%	5.2%	i	.
Oc1ccc(CN2CCC(Cc3ccccc3)CC2)c2cccnc12	0.0%	?	2.0%	8.91µM*	5.4%	-7.8%	18.2µM*
O=c1[nH][nH]c2c(N=Cc3ccccc3O)ccc(F)c12	11.2µM*	17.8µM*	15.8µM*	28.2µM*	8.91µM*	?	?
COc1ccc(S(=O)(=O)n2nc(-c3ccco3)nc2NCc2ccc(N(C)C)cc2)cc1	3.7%	-14.1%	8.9%	-7.5%	.	.	.
CC#CC(=O)Nc1cc2c(Nc3ccc(F)c(Cl)c3)ncnc2cn1	.	.	.	-24.6%	?	-28.4%	.
CC(C)C[C@H](NC(=O)[C@@H]1CCC(=O)N1)C(=O)N[C@@H](Cc1ccc(O)cc1)C(=O)N[C@@H](CCC(=O)O)C(=O)N[C@@H](CC(N)=O)C(=O)N[C@@H](CCCCN)C(=O)N1CCC[C@H]1C(=O)N[C@@H](CCCN=C(N)N)C(=O)N[C@@H](CCCN=C(N)N)C(=O)N1CCC[C@H]1C(=O)N[C@@H](Cc1ccc(O)cc1)C(=O)O	.	.	.	-5.0%	-3.3%	-4.4%	.
C=C1CC[C@@H]2[C@](C)(CC[C@@H](O)[C@]2(C)CO)[C@@H]1C/C=C1/C(=O)OC[C@H]1O	.	.	.	.	.	.	5.5%
CCc1ccccc1NC(=O)CN(Cc1ccccc1)S(=O)(=O)c1ccc(Br)cc1	2.2%	-3.6%	-8.2%	-2.9%	.	.	.
COc1cc(C(=O)NC2CCN(C)CC2)ccc1Nc1ncc2c(n1)N(C1CCCC1)CCC(=O)N2C(C)C	3.6%	-14.4%	4.9%	.	.	.	.
O=C(CSc1nnc(SCc2ccccc2)s1)N/N=C/c1ccc(C(=O)O)cc1	23.9%	1.9%	-0.6%	-3.0%	-2.9%	-1.5%	.
CNC(=O)c1cc(-c2cccs2)on1	.	-5.6%	.	.	.	.	.
O=C(COC(=O)c1c2c(nc3ccccc13)/C(=C/c1ccco1)CC2)NC1CCCC1	17.8µM*	-16.9%	-15.9%	8.91µM*	?	?	?
CC(C)Cn1c(N)c(C(=O)NCC2CCCO2)c2nc3ccccc3nc21 (stereo unspecified)	-16.3%	?	i	8.91µM*	-6.7%	13.5%	-10.5%
CC[C@H](C)[C@H](NC(=O)[C@H](Cc1ccc(O)cc1)NC(=O)CNC(=O)[C@@H]1CCCN1C(=O)[C@H](CC(=O)O)NC(=O)[C@@H](N)CS)C(=O)NCC(=O)N[C@@H](CO)C(=O)N[C@@H](CCCN=C(N)N)C(N)=O	.	.	.	1.1%	0.1%	-6.3%	.
COc1ccc(S(=O)(=O)Nc2cccc(S(=O)(=O)N3CCCCCC3)c2)cc1	0.9%	8.5%	i	-0.9%	9.2%	-11.3%	.
O=C1OC(Nc2cc(Br)cc3cccnc23)c2ccccc21 (stereo unspecified)	19.2%	0.6%	-9.9%	22.4µM*	0.5%	i	-4.5%
O=C1Nc2ccc(I)cc2/C1=C/c1cc(Br)c(O)c(Br)c1	.	?	.	?	0.1%	25.1µM*!	96.1µM*
O=C(O)c1ccc(COc2ccccc2/C=C2\NC(=O)N(Cc3ccc(F)cc3)C2=O)cc1	4.2%	?	-6.2%	-8.8%	-0.9%	-1.5%	.
CCC1CC=CC2C1C(=O)N(Cc1ccccc1)C2c1ccc(C(F)(F)F)cc1 (stereo unspecified)	.	-14.0%	.	-14.1%	-6.2%	i	.
SMILES	GLS inh	FEN1 inhibitor	PGK inhibitor	BLM inh-1	APE1 inh	RECQ1 helicase	BLM inh-2
COc1ccc2nc3cccc(OC)c3nc2c1	-1.8%	?	-12.3%	3.55µM*	?	0.6%	9.9%
CC1(C)Cc2c(C#N)c(N3CCN(C(=O)c4ccccc4Cl)CC3)nc(-c3ccco3)c2CS1	7.7%	-3.5%	-0.9%	14.1µM*	-10.8%	-21.2%	?
Cc1ccc(-c2nc3c(c(=O)[nH]c(=O)n3Cc3ccccc3)n2Cc2ccccc2)o1	3.2%	-16.0%	i	-5.3%	-1.0%	-15.6%	.
O=C(c1cccc(F)c1)N1CCC(N2CCCCCC2)CC1	-0.2%	-0.4%	9.8%	-0.2%	1.7%	-3.0%	.
Cc1cc(=O)cc2oc3cc(N)c(-c4c(C)cc(O)cc4O)c(C)c3nc1-2	.	.	.	15.8µM*	?	-8.4%	20.4µM*
O=C(Nc1ccc2nc(-c3ccco3)c(-c3ccco3)nc2c1)N1CCN(c2ccccn2)CC1	-8.8%	?	-7.6%	4.47µM*	8.3%	-1.2%	?
COc1ccc2c(C(=O)CN3CCSCC3)c[nH]c2c1	1.0%	10.2%	i	1.8%	4.7%	-1.1%	.
Nc1c(C(=O)NCC2CCCO2)sc2nc3c(c(-c4ccco4)c12)CC/C3=C\c1ccco1 (stereo unspecified)	?	3.16µM*	?	5.01µM*	2µM*	2.51µM*	?
O=C(OCC(=O)N1CCN(C(=O)c2ccco2)CC1)c1cc(-c2ccco2)nc2ccccc12	4.2%	?	?	8.91µM*	15.8µM*	12.6µM*	?
O=C(Cc1cccs1)Nc1ccc(S(=O)(=O)N2CCCC2)cc1	-9.0%	-17.2%	-12.0%	17.8µM*	-1.6%	26.0%	?
Clc1ccc2nccnc2c1	.	-25.8%	.	.	.	.	.
CC(C)N(Cc1ccccc1)c1ncnc2c1nnn2C	-11.2%	-6.6%	-1.3%	0.7%	.	.	.
Cc1cc(-c2ccco2)c(C#N)c2nc3ccccc3n12	-20.2%	?	-4.7%	2.51µM*	-2.3%	i	?
COc1cc2c(c(OC)c1OC)-c1c(cc3c(c1OC)OCO3)CC(C)C(C)(O)C2 (stereo unspecified)	-6.2%	.	.	.	.	.	.
